“And” between values parts separate entries of the source, which are not always exact repeats. Identical values can stand only once. Records with an inconclusive call do not appear. The source made the active and inactive calls. Unless noted, calls come from the whole dose curve; as a rule, active = well fitted curve in the direction sought with a large enough effect; inconclusive = small, poorly fitted or top-dose-only effect, or another doubt; inactive = no such curve, though single readings can be large; an effect the other way counts as inactive or inconclusive.
How the values were obtained:
[1] = target: Cellular tumor antigen p53 (Homo sapiens) (UniProt P04637); assay: Primary qHTS for small molecule compounds that upregulate eGFP-tagged delta133p53alpha (in N-terminal) cells. (AID 2060322); settings: NCI-H358 eGFP-delta133p53alpha fluorescence, 24 h; activation: hits give high values;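 note: series mostly up to about 56 µM; 0% = DMSO vehicle and 100% = reference activator; nearly all actives have a fitted effect of over 75% in size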
Sequence of Cellular tumor antigen p53 (Homo sapiens) (P04637 whole entry, looked up): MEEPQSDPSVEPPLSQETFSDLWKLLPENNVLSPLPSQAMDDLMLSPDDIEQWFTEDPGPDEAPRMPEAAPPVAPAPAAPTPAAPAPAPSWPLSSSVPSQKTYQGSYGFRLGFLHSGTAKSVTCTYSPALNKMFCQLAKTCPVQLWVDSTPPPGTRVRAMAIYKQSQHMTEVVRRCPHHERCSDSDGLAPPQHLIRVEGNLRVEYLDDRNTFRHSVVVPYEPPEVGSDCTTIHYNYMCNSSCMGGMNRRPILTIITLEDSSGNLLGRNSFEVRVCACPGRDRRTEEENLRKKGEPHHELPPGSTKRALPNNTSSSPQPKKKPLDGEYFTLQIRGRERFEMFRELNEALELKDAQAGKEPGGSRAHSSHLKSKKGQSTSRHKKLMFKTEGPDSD
In short: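 NCI-H358 cells pre-induced 24 h with 10 ng/ml doxycycline to express N-terminal eGFP-delta133p53alpha, then dosed 24 h at 37C without doxycycline; fixed, Hoechst-stained, GFP intensity by laser scanning cytometry, normalized to DMSO (0%) and 57.5 uM 5-azacytidine (100%).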

[2] = target: Cellular tumor antigen p53 (Homo sapiens) (UniProt P04637); assay: Primary qHTS for small molecule compounds that upregulate eGFP-tagged delta133p53alpha (in C-terminal) cells. (AID 2060324);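 note: 0% = DMSO wells and 100% = 57.5 µM 5-azacytidine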
In short: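 C-terminal eGFP-tagged delta133p53alpha NCI-H358 line; dox-induced (100 ng/ml, 24 h) then plated without dox; compounds pinned in titration, 24 h 37 °C/5% CO2; PFA fix, Hoechst nuclei; GFP by LSC.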

[3] = target: Aldehyde dehydrogenase, mitochondrial (Homo sapiens) (UniProt P05091); assay: qHTS for Inhibitors of the Aldehyde Dehydrogenase Family (ALDH2) Validation screens (AID 2061302; active = well fitted inhibition curve with a large enough effect; title and protocol of this record describe different tests;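 note: plate controls were DMSO vehicle for no effect and maximal DPI positive control response for full effect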)
[4] = BET inhibitor-based combinations targeting novel dependencies in MECOM-rearranged (r) AML: MV-4-11 cell line (AID 2202233); note: potency is the fitted concentration of half-maximal effect; nearly all actives have a fitted effect of over 45% in size
In short: (§1)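 Cells were plated at 500 per well and exposed to each drug across an 11-point dose range for 48 hr at standard incubator conditions. Viability was read by CellTiter-Glo luminescence, and activity was expressed as AUC and per-cell-line Z-transformed AUC.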

[5] = BET inhibitor-based combinations targeting novel dependencies in MECOM-rearranged (r) AML: HNT-34 cell line (AID 2202234);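 note: plate controls were vehicle wells for no effect and cell-free wells for full effect; nearly all actives have a fitted effect of over 35% in size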
In short: as §1

[6] = BET inhibitor-based combinations targeting novel dependencies in MECOM-rearranged (r) AML: UCSD-AML1 cell line (AID 2202235);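 note: series mostly up to about 46 µM; plate controls were DMSO vehicle wells for no effect and blank wells for full effect; nearly all actives have a fitted effect of over 40% in size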
In short: as §1

[7] = BET inhibitor-based combinations targeting novel dependencies in MECOM-rearranged (r) AML: AML-191 cell line (AID 2202236;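 note: plate controls were vehicle wells for no effect and wells without cells for full effect; nearly all actives have a fitted effect of over 35% in size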)
In short: (§2)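 500 cells/well; 11-pt dose curve; 48 h, standard incubator; CellTiter-Glo luminescence after 15 min RT; DMSO/empty-well normalization; AUC plus Z-AUC (mean-centered within each line).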

[8] = BET inhibitor-based combinations targeting novel dependencies in MECOM-rearranged (r) AML: AML-194 cell line (AID 2202237;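 note: plate controls were vehicle wells for no effect and wells without cells for full effect; nearly all actives have a fitted effect of over 40% in size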)
In short: as §2

[9] = target: Aldehyde dehydrogenase, mitochondrial (Homo sapiens) (UniProt P05091); assay: qHTS for Inhibitors of the Aldehyde Dehydrogenase Family (ALDH2) Confirmatory screens (AID 2061303; active = well fitted inhibition curve with a large enough effect; title and protocol of this record describe different tests; note: % is set by controls: 0 for no effect and ±100 for the full control effect; nearly all actives have a fitted effect of over 45% in size)
[10] = qHTS for Inhibitors of the Aldehyde Dehydrogenase Family (ALDH1A2, ALDH1A3, ALDH2, ALDH3A1) (AID 2061307); note: % is set by controls: 0 for no effect and ±100 for the full control effect; nearly all actives have a fitted effect of over 50% in size
[11] = target: Aldehyde dehydrogenase, mitochondrial (Homo sapiens) (UniProt P05091); assay: qHTS for Inhibitors of the Aldehyde Dehydrogenase Family (ALDH2) Primary screen (AID 2061308);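 note: plate controls were vehicle for no effect and reference inhibitor for full effect; nearly all actives have a fitted effect of over 55% in size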
[12] = target: Retinaldehyde dehydrogenase 3 (Homo sapiens) (UniProt P47895); assay: qHTS for Inhibitors of the Aldehyde Dehydrogenase Family (ALDH1A3) Confirmatory screens (AID 2061311); note: nearly all actives have a fitted effect of over 60% in size; note: potency is the fitted concentration of half-maximal effect
[13] = target: Retinal dehydrogenase 2 (Homo sapiens) (UniProt O94788); assay: qHTS for Inhibitors of the Aldehyde Dehydrogenase Family (ALDH1A2) Confirmation screens (AID 2061314); note: % is set by controls: 0 for no effect and ±100 for the full control effect; nearly all actives have a fitted effect of over 65% in size
[14] = target: Retinaldehyde dehydrogenase 3 (Homo sapiens) (UniProt P47895); assay: qHTS for Inhibitors of the Aldehyde Dehydrogenase Family (ALDH1A3) Primary screen (AID 2061315);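 note: plate controls were DMSO vehicle for no effect and reference inhibitor for full effect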
[15] = target: Retinaldehyde dehydrogenase 3 (Homo sapiens) (UniProt P47895); assay: qHTS for Inhibitors of the Aldehyde Dehydrogenase Family (ALDH1A3) Validation screen (AID 2061312); note: % is set by controls: 0 for no effect and ±100 for the full control effect; nearly all actives have a fitted effect of over 45% in size
[16] = target: Aldehyde dehydrogenase 1A1 (Homo sapiens) (UniProt P00352); assay: qHTS for Inhibitors of the Aldehyde Dehydrogenase Family (ALDH1A1) Confirmatory screens (AID 2061316); note: nearly all actives have a fitted effect of over 65% in size; note: potency is the fitted concentration of half-maximal effect
[17] = BET inhibitor-based combinations targeting novel dependencies in MECOM-rearranged (r) AML: SET-2 cell line (AID 2202231); settings: SET-2 AML cells viability, CellTiter-Glo luminescence, 48 h; viability: hits give low values, series mostly up to about 46 µM;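 note: plate controls were DMSO treated cells for no effect and wells without cells for full effect; nearly all actives have a fitted effect of over 35% in size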
In short: as §2

[18] = BET inhibitor-based combinations targeting novel dependencies in MECOM-rearranged (r) AML: OCI-AML3 cell line (AID 2202232); settings: Potency: OCI-AML3 viability;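 note: series mostly up to about 46 µM; plate controls were DMSO vehicle wells for no effect and wells without cells for full effect; nearly all actives have a fitted effect of over 35% in size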
In short: as §2

O=c1cc(N2CCOCC2)oc2c(-c3ccccc3)cccc12
active: Potency [4] 13.2 µM
inactive: activation [1] 3.72% and -10.8% | Potency [2] | Potency [3]

Cc1c(OCC(F)(F)F)ccnc1CS(=O)c1nc2ccccc2[nH]1 (centres undefined)
inactive: activation [1] 8.47% and 28.3% | Potency [2] | Potency [3] | Potency [5] | Potency [6] | Potency [7] | Potency [8]

COc1ccccc1N1CCN(CCN2C(=O)CC3(CCCC3)CC2=O)CC1
inactive: activation [1] 3.57% and -22.5% | Potency [2] | Potency [9] | Potency [10] | Potency [11] | Potency [12] | Potency [13] | Potency [14]

CCCCCCCC/C=C\CCCCCCCC(=O)NCc1ccc(O)c(OC)c1
inactive: activation [1] -13% and -42.7% | Potency [2] | Potency [15]

O=C1NC(=O)C(c2ccccc2[N+](=O)[O-])=C1Nc1ccc(O)c(Cl)c1
active: Potency [4] 20.9 µM
inactive: activation [1] -20.1% and -30.9% | Potency [2]

NC(=O)C1=CN(C2OC(COP(=O)(O)OP(=O)(O)OC[C@H]3O[C@@H](n4cnc5c(N)ncnc54)[C@H](OP(=O)(O)O)[C@@H]3O)C(O)C2O)C=CC1 (some centres undefined)
inactive: activation [1] -2.48% | Potency [2] | Potency [15]

O=C(O)Cc1ccc(O)c(O)c1
inactive: activation [1] 10.9% | Potency [2] | Potency [10]
active: Potency [16] 14.2 µM

Cn1c(=O)c2[nH]c(-c3ccc(S(=O)(=O)O)cc3)nc2n(C)c1=O
inactive: activation [1] 1.02% | Potency [2] | Potency [9] | Potency [10] | Potency [12] | Potency [15] | Potency [13] | Potency [16]

Cn1ncc(S(=O)(=O)Cc2ccccc2)c(Br)c1=O
inactive: activation [1] -32.8% | Potency [2] | Potency [10]

S=c1[nH]c(-c2ccccc2)cn1-c1ccccc1
inactive: activation [1] -21.8% | Potency [2] | Potency [15]

Clc1ccc2c(N3CCN(CCCN4CCN(c5ccnc6cc(Cl)ccc56)CC4)CC3)ccnc2c1
inactive: activation [1] 26.5% | Potency [2] | Potency [10] | viability [17] 76.4% | Potency [18] | Potency [5] | Potency [6] | Potency [7] | Potency [8]

CN(C)C/C=C(/c1ccc(Br)cc1)c1cccnc1
inactive: activation [1] -2.82% and -52.8% | Potency [2] | Potency [9] | Potency [12] | Potency [16]

N#C/C(=C\c1ccc(O)c(O)c1)C(=O)NCCCNC(=O)/C(C#N)=C/c1ccc(O)c(O)c1
active: Potency [12] 2.83 µM
inactive: activation [1] -33.4% | Potency [2]

O=C(O)C1=CCCN(CCON=C(c2ccccc2)c2ccccc2)C1
inactive: activation [1] 20.9% | Potency [2] | Potency [15]

CCn1cc(C(=O)O)c(=O)c2cc3c(cc21)OCO3
inactive: activation [1] 2.82% and -18.3% | Potency [2] | Potency [15]
